# Test results published in PubChem BioAssay (NCATS).
# Inconclusive results are not listed. Where a call stands in place of a potency, no number is given. Activity calls are given as the source filed them. Calls come from the whole dose curve; as a rule, active = well fitted curve in the direction sought with a large enough effect; inconclusive = small, poorly fitted or top-dose-only effect, or another doubt; inactive = no such curve, though single readings can be large; an effect the other way counts as inactive or inconclusive.
# Key:
# [1] = qHTS of pediatric cancer cell lines to identify multiple opportunities for drug repurposing: Primary screen for BT-12 cells (AID 1347101); note: nearly all actives have a fitted effect of over 25% in size
# Summary of the method: (§1)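 Cells (500-1,000/well) rested 5 h, then received compounds for 48 h; metabolically active cells were measured by CellTiter-Glo luminescence. Final concentrations spanned up to 46 µM (MIPE, 11-point) or 0.59 nM-46 µM (NPC, 8-point) in primary screens, 11-point in follow-ups.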
# [2] = qHTS of pediatric cancer cell lines to identify multiple opportunities for drug repurposing: Primary screen for Rh18 cells (AID 1347102); note: nearly all actives have a fitted effect of over 65% in size
# Summary of the method: as §1
# [3] = qHTS of pediatric cancer cell lines to identify multiple opportunities for drug repurposing: Primary screen for OHS-50 cells (AID 1347103); note: nearly all actives have a fitted effect of over 40% in size
# Summary of the method: as §1
# [4] = qHTS of pediatric cancer cell lines to identify multiple opportunities for drug repurposing: Primary screen for RD cells (AID 1347104); note: nearly all actives have a fitted effect of over 55% in size
# Summary of the method: (§2)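 Primary screen of approved and investigational compounds on cells in growth media at 37 degrees C, 5% CO2. MIPE set at 11-point and NPC set at 8-point dilutions; viability scored by ATP-based luminescence at 48 hours.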
# [5] = qHTS of pediatric cancer cell lines to identify multiple opportunities for drug repurposing: Primary screen for MG 63 (6-TG R) cells (AID 1347105); note: nearly all actives have a fitted effect of over 50% in size
# Summary of the method: as §2
# [6] = qHTS of pediatric cancer cell lines to identify multiple opportunities for drug repurposing: Primary screen for control Hh wild type fibroblast cells (AID 1347106); note: nearly all actives have a fitted effect of over 55% in size
# Summary of the method: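 Viability after 48 h compound treatment at 37C, 500-1,000 cells/well, read as ATP luminescence with CellTiter-Glo. Primary screens used 11-point (MIPE, 0.78 nM-46 µM) or 8-point (NPC, 0.59 nM-46 µM) final concentrations; follow-up screens used 11-point dilutions.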
# [7] = qHTS of pediatric cancer cell lines to identify multiple opportunities for drug repurposing: Primary screen for Rh30 cells (AID 1347107); note: nearly all actives have a fitted effect of over 75% in size
# Summary of the method: as §1
# [8] = qHTS of pediatric cancer cell lines to identify multiple opportunities for drug repurposing: Primary screen for Rh41 cells (AID 1347108); note: nearly all actives have a fitted effect of over 70% in size
# Summary of the method: as §2
# Potency is the fitted concentration of half-maximal effect.
Compound,Potency [1],Potency [2],Potency [3],Potency [4],Potency [5],Potency [6],Potency [7],Potency [8]
N#Cc1cc(NC(=O)Nc2nnc(-c3ccncc3)s2)ccc1-c1cn[nH]c1,inactive,inactive,inactive,inactive,inactive,inactive,inactive,
Cc1cn([C@@H]2O[C@H](CO)[C@@H](O)[C@H]2F)c(=O)[nH]c1=O,inactive,inactive,inactive,inactive,inactive,inactive,inactive,inactive
COc1ccc(CCC(=O)c2c(O)cc(O[C@@H]3O[C@H](CO)[C@@H](O)[C@H](O)[C@@H]3O[C@@H]3O[C@@H](C)[C@H](O)[C@@H](O)[C@@H]3O)cc2O)cc1O,inactive,inactive,inactive,13.2 µM (active),inactive,3.72 µM (active),,
OCc1ccccc1O[C@@H]1O[C@H](CO)[C@H](O)[C@H](O)[C@H]1O,inactive,inactive,inactive,inactive,inactive,inactive,inactive,inactive
Cn1cc(-c2ccc3ncc(Cc4ccc5ncccc5c4)n3n2)cn1,inactive,inactive,inactive,inactive,inactive,inactive,inactive,
COC1=C(OC)C(=O)C(CC=C(C)CCC=C(C)CCC=C(C)CCC=C(C)CCC=C(C)CCC=C(C)CCC=C(C)CCC=C(C)CCC=C(C)CCC=C(C)C)=C(C)C1=O,inactive,inactive,inactive,inactive,inactive,inactive,,
CC(C)(C)[N+]([O-])=Cc1ccc(S(=O)(=O)O)cc1S(=O)(=O)O,inactive,inactive,inactive,inactive,inactive,inactive,inactive,inactive
Nc1nc(=O)n([C@H]2CSC(CO)O2)cc1F (stereo partly specified),inactive,inactive,inactive,inactive,inactive,inactive,inactive,
O=C(O)CCCCCC(=O)NN=C1CCCC1,inactive,inactive,inactive,inactive,inactive,inactive,inactive,inactive
N#CC(=C(O)c1ccc(Cl)cc1Cl)c1nc2cc(Cl)ccc2c(=O)[nH]1,inactive,inactive,inactive,inactive,inactive,inactive,inactive,inactive
OC[C@H]1OC(O)C[C@@H](O)[C@H]1O (stereo partly specified),inactive,inactive,inactive,inactive,inactive,inactive,inactive,inactive
N[C@H]1CN(c2c(F)cc3c(=O)c(C(=O)O)cn(C4C[C@@H]4F)c3c2Cl)CC12CC2 (stereo partly specified),inactive,inactive,inactive,inactive,inactive,inactive,,
CCc1ccc(C(=O)Nc2cc(CN3CCN(C)CC3)cc(C(F)(F)F)c2)cc1C#Cc1cnc2ccnn2c1,27.3 µM (active),14.8 µM (active),12.2 µM (active),18.7 µM (active),18.7 µM (active),inactive,14.8 µM (active),9.35 µM (active)
c1coc(CNc2ncnc3nc[nH]c23)c1,inactive,inactive,inactive,inactive,inactive,inactive,inactive,inactive
OC[C@@H](O)[C@@H](O)[C@H](O)[C@@H](O)CO,inactive,inactive,inactive,inactive,inactive,inactive,inactive,inactive
C[C@H]1O[C@H](O[C@H]2[C@H](O)[C@@H](O)[C@@H](O[C@H]3[C@H](O)[C@@H](O)C(O)O[C@H]3CO)O[C@H]2CO)[C@H](O)[C@@H](O)[C@H]1N[C@H]1C=C(CO)[C@@H](O)[C@H](O)[C@@H]1O (stereo partly specified),2.17 µM (active),inactive,2.17 µM (active),inactive,inactive,inactive,inactive,inactive
COc1cc(OC)cc(-c2ccc3ncc4ccc(=O)n(-c5ccc(N6CCNCC6)c(C(F)(F)F)c5)c4c3c2)c1,19.3 µM (active),14.8 µM (active),4.32 µM (active),8.33 µM (active),14.8 µM (active),20.9 µM (active),16.6 µM (active),3.72 µM (active)
C=CC1=C(C(=O)O)N2C(=O)[C@@H](NC(=O)C(=NO)c3csc(N)n3)[C@H]2SC1,inactive,inactive,inactive,inactive,inactive,inactive,inactive,inactive
CCNC(=O)c1cc2c(-c3cc(OCCN4CCCC4)c(Cl)cc3Cl)nc(N)nc2s1,inactive,4.69 µM (active),3.85 µM (active),1.48 µM (active),14.8 µM (active),inactive,inactive,
CN(N=O)C(=O)N[C@H]1C(O)OC(CO)[C@@H](O)[C@H]1O (stereo partly specified),inactive,inactive,inactive,inactive,inactive,inactive,inactive,inactive
Oc1cc2c(cc1O)C1c3ccc(O)c(O)c3OCC1(O)C2 (stereo unspecified),inactive,inactive,inactive,inactive,inactive,inactive,inactive,inactive

Compound,Potency [1],Potency [2],Potency [3],Potency [4],Potency [5],Potency [6],Potency [7],Potency [8]
CCCCCCCCCCCCCCCC(=O)OC[C@@H](NC(=O)C(Cl)Cl)[C@H](O)c1ccc([N+](=O)[O-])cc1,inactive,inactive,inactive,inactive,inactive,inactive,inactive,inactive
OCC(O)C(O)C(O)CO (stereo unspecified),inactive,inactive,inactive,inactive,inactive,inactive,inactive,inactive
CC(=O)NC(CS)C(=O)O (stereo unspecified),inactive,inactive,inactive,inactive,inactive,inactive,inactive,inactive
CC(C)(O)[C@H]1CC[C@@](C)([C@H]2[C@@H](O)C[C@@]3(C)[C@@H]4C[C@H](O[C@@H]5O[C@H](CO)[C@@H](O)[C@H](O)[C@@H]5O)[C@H]5C(C)(C)[C@@H](O[C@@H]6OC[C@@H](O)[C@H](O)[C@@H]6O)CC[C@@]56C[C@@]46CC[C@]23C)O1,inactive,inactive,inactive,inactive,inactive,inactive,inactive,
O=c1[nH]c(=O)n([C@H]2C[C@@H](O)[C@@H](CO)O2)cc1C=CBr,inactive,inactive,inactive,inactive,inactive,inactive,inactive,inactive
CC(C)OC(=O)[C@H](C)N[P@](=O)(OC[C@H]1O[C@@H](n2ccc(=O)[nH]c2=O)[C@](C)(F)[C@H]1O)Oc1ccccc1,inactive,inactive,inactive,inactive,inactive,inactive,inactive,inactive
Nc1ccn(C[C@@H](CO)OCP(=O)(O)O)c(=O)n1,inactive,inactive,inactive,inactive,inactive,inactive,,
O=C(O)C(=O)Nc1cccc(C2=NN=N[N]2)c1,inactive,inactive,inactive,inactive,inactive,inactive,inactive,inactive
NC(=O)c1ncn([C@@H]2O[C@H](CO)[C@@H](O)[C@@H]2O)c1O,inactive,inactive,inactive,inactive,inactive,inactive,inactive,inactive
CC(=O)OCC(=O)[C@@]12N=C(C)O[C@H]1C[C@H]1[C@@H]3CCC4=CC(=O)C=C[C@]4(C)[C@@H]3[C@@H](O)C[C@@]12C,inactive,inactive,inactive,inactive,inactive,inactive,inactive,
C=C1C[C@@]2(O)O[C@@]3(C[C@H]2C(C)C)[C@H](C)CC[C@H]13,inactive,inactive,inactive,inactive,inactive,inactive,inactive,inactive
CC(=O)OC[C@@H]1O[C@@H](n2ccc(=O)[nH]c2=O)[C@H](OC(C)=O)[C@H]1OC(C)=O,inactive,inactive,inactive,inactive,inactive,inactive,,
O=C(c1ccc(F)cc1)N1CCC[C@H](c2nc(-c3ccc(F)cc3)no2)C1,inactive,inactive,inactive,inactive,inactive,inactive,inactive,inactive
CN[C@H](CC(C)C)C(=O)N[C@H]1C(=O)N[C@@H](CC(N)=O)C(=O)N[C@@H]2C(=O)N[C@H]3C(=O)N[C@H](C(=O)N[C@H](C(=O)O)c4cc(O)cc(O)c4-c4cc3ccc4O)[C@H](O)c3ccc(c(Cl)c3)Oc3cc2cc(c3O[C@@H]2O[C@H](CO)[C@@H](O)[C@H](O)[C@@H]2O[C@H]2C[C@](C)(N)[C@H](O)[C@H](C)O2)Oc2ccc(cc2Cl)[C@H]1O,inactive,inactive,inactive,inactive,inactive,inactive,inactive,
O=C(O)[C@H](CC(=O)N1C[C@@H]2CCCC[C@H]2C1)Cc1ccccc1,inactive,inactive,inactive,inactive,inactive,inactive,inactive,
C[C@H](CCC(=O)O)[C@H]1CC[C@H]2[C@@H]3[C@H](O)C[C@@H]4C[C@H](O)CC[C@]4(C)[C@@H]3CC[C@]12C,inactive,inactive,inactive,inactive,inactive,inactive,inactive,inactive
O=C(CN1C(=O)C2(CCCC2)NC[C@H]1c1cc(F)cc(F)c1)Nc1ccc2c(c1)C[C@@]1(C2)C(=O)Nc2ncccc21,inactive,inactive,inactive,inactive,inactive,inactive,inactive,
C[C@H]1COc2c(N3CCN(C)CC3)c(F)cc3c(=O)c(C(=O)O)cn1c23,inactive,inactive,inactive,inactive,inactive,inactive,inactive,
CC1(C)[C@H](O[C@H]2O[C@H](C(=O)O)[C@@H](O)[C@H](O)[C@H]2O[C@@H]2O[C@H](C(=O)O)[C@@H](O)[C@H](O)[C@H]2O)CC[C@@]2(C)[C@H]1CC[C@]1(C)[C@H]2C(=O)C=C2[C@H]3C[C@@](C)(C(=O)O)CC[C@]3(C)CC[C@]21C,inactive,inactive,inactive,inactive,inactive,inactive,,inactive
C[N+]1(C)[C@@H]2C[C@@H](OC(=O)C(O)(c3cccs3)c3cccs3)C[C@H]1[C@@H]1O[C@@H]12,inactive,inactive,inactive,inactive,inactive,,inactive,inactive
